# Screens: PubChem, National Center for Advancing Translational Sciences (NCATS)
# Most compounds without a hit are left out; they make up all but 7.5% or so of the library.
# Luc counter: blocks Kinase-Glo luciferase, a counter-screen artifact; Q27757; Kinase-Glo luciferase, ATP luminescence, 8 min; Potency, µM (highest dose often 38.3 µM), inactives show at the highest dose activity change, negative = inhibition, actives largely listed as inhibitors; 200,000 tested, 0.28% active; AID 1379; also: % is scaled to controls: 0 for no effect and ±100 for the full control effect; nearly all actives have a fitted effect of over 60% in size
#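 Kinase-Glo luciferase light output from ATP and luciferin was measured with 10 uM ATP, within the enzyme's linear range. Buffer: 50 mM imidazole pH 7.2, 50 mM KCl, 7 mM MgCl2, 0.01% Tween 20, 0.05% BSA; luminescence read after 8 min at ambient temperature.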
# NPC1 prom act: NPC1 promoter activation | Huh7 NPC1 promoter luciferase reporter, 24 h | Potency, µM (titrated, usually from 9.22 µM), inactives show at the highest dose activation, most hits filed as activators | 320,000 tested, 2.4% active | AID 485313; also: % of control where 0% means no effect; nearly all actives have a fitted effect of over 60% in size
#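 Quantitative HTS used a cell-based reporter: Huh7 cells stably bearing the NPC1 promoter upstream of luciferase were treated with compounds for 24 h, and promoter activation was read as luminescence.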
# FLuc counter: inhibits or activates purified firefly luciferase, miR-21 counter-screen | P08659 | AID 588342 | Potency, µM (doses to about 57.5 µM), inactives show at the top dose activity change, negative = inhibition, usual class: inhibitors | purified FLuc, Km substrates, luminescence inhibition | 360,000 tested, 6.9% active;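 also: plate controls were vehicle for no effect and reference inhibitor for full effect; nearly all actives have a fitted effect of over 55% in size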
# Target sequence (P08659 whole entry, looked up): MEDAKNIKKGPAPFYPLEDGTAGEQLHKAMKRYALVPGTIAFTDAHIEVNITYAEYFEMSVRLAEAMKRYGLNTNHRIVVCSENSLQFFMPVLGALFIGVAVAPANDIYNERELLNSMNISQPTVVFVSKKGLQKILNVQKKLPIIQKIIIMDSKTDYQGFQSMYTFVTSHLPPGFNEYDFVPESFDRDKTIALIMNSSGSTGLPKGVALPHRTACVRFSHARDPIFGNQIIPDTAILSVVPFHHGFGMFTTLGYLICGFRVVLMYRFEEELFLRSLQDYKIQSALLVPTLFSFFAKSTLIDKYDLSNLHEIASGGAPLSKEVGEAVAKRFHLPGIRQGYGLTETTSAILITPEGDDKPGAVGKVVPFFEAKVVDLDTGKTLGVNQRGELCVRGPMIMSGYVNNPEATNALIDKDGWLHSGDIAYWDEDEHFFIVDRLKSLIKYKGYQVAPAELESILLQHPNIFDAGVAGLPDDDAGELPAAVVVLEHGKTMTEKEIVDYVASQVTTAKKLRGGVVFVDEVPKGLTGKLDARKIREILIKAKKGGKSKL
#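 Biochemical qHTS of compounds, final roughly 60 µM downward over six points, against 10 nM purified firefly luciferase using Km concentrations of substrates (10 uM D-luciferin, 10 uM ATP) in Tris acetate pH 7.5 buffer; luminescence output.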
# SMN2 splice up: enhancers of SMN2 splice variant expression | HEK293 SMN2-luciferase splicing reporter, luminescence, 30-36 h | Potency, µM (series often up to 46.1 µM), inactives show at the highest dose activity change, positive = activation, hits mostly activators | 210,000 tested, 2.8% active; also: % of control where 0% means no effect; nearly all actives have a fitted effect of over 55% in size
#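 HEK293 cells carry an SMN2 minigene-luciferase reporter in which exon 7 inclusion puts luciferase in frame. Cells were seeded at 2000 cells/well, attached for 10-12 hours, then exposed to compounds for 30-36 hours at 37C before ONE-Glo luminescence.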
# Rab9 promoter act: activates the Rab9 promoter; Huh7 Rab9 promoter-luciferase reporter, luminescence, 24 h; Potency, µM (doses to about 9.22 µM), without a hit: at the highest dose activation, negative = inhibition, hits mostly activators; 320,000 tested, 2.8% active; AID 485297; also: % of control where 0% means no effect; nearly all actives have a fitted effect of over 60% in size
#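 Promoter activation is measured as luciferase luminescence in Huh7 cells stably transfected with a Rab9 promoter–luciferase construct, following 24 h compound exposure at 37 °C and 10 min reagent incubation at ambient temperature.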
# ELG1 genotoxic: induces genotoxicity in HEK293T cells with luciferase-tagged ELG1; HEK293T ELG1-luciferase reporter, luminescence, 16 h; Potency, µM (series often up to 46 µM), inactives show at the highest dose activity change, positive = activation, most hits filed as activators; 330,000 tested, 1.3% active; AID 504466; also: % of control where 0% means no effect; nearly all actives have a fitted effect of over 60% in size
#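 After overnight (16 hr) compound treatment at 37 °C, ELG1-luciferase HEK293T cells were lysed with ONE-Glo; luminescence quantified 30 min later at room temperature.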
# Starred values were filed as active, the others as inactive; u = inconclusive; x = no result shown; [ ] = dose if it differs, or a comment. Calls follow the shape of the dose curve; as a rule, active = well fitted curve in the direction sought with a large enough effect; inconclusive = small, poorly fitted or top-dose-only effect, or another doubt; inactive = no such curve, though single readings can be large; an effect the other way counts as inactive or inconclusive. Potency is read from the fitted curve at half-maximal effect.
SMILES,Luc counter,NPC1 prom act,FLuc counter,SMN2 splice up,Rab9 promoter act,ELG1 genotoxic
O=C(COC(=O)C1CCC1)Nc1ncc(Cl)cc1Cl,x,-2%,-17%,x,0%,-4%
O=Nc1c(-c2c(O)[nH]c3cc(Br)ccc23)[nH]c2ccccc12,-24%,2.9µM*,9.5µM*,16µM*,3.7µM*,u
COc1cc(OC)cc(-c2nc3ccccc3s2)c1,-18%,11%,8.5µM*,u,13%,u
Clc1ccc(-c2cn3c(n2)SCC3)cc1,-4%,1.8µM*,19µM*,11µM*,1.4µM*,15%
Cc1ccccc1-n1c(C)nnc1SCc1nc2ccccc2s1,-3%,15%,4.8µM*,2%,28%,u
CN(c1ccccc1)c1nc2ccsc2c(=O)s1,-2%,u,12µM*,u,3.2µM*,13µM*
CC(C)(C)C(=O)OCc1nc(-c2ccc(C(F)(F)F)cc2)cs1,x,-4%,15µM*,x,0%,4%
Cc1ccccc1-c1nnc(SCc2ccccc2)o1,2%,u,8.5µM*,14µM*,u,15µM*
C#CCONC(=O)c1cc(OCC(F)(F)F)ccc1OCC(F)(F)F,0%,1%,2%,-13%,0%,2%
COC(=O)C1CCN(C(=O)/C=C/c2ccccc2)CC1,-1%,1.4µM*,u,14µM*,1µM*,14%
CCCc1ccc(-c2ccc(-c3noc(-c4ccncc4)n3)cc2)nc1,x,-9%,u,x,-7%,-3%
Cc1ccc(CCNC(=O)Cn2cccc2)cc1,-4%,-3%,2%,9%,1%,1%
COc1ccc(N2C=C3C(=O)C(C)(OC(=O)C4CCCC4)C(=O)C=C3C=C2c2ccsc2)cc1 (stereo unspecified),-10%[7.66 µM],x,x,5%[9.22 µM],x,x
COc1ccc(-c2noc(Cn3c(=O)c4ccccc4n(CC(=O)Nc4cccc(C(F)(F)F)c4)c3=O)n2)cc1,x,x,-1%,x,x,x
O=C1N=c2ccccc2=C1c1sc(NS(=O)(=O)c2ccccc2)nc1O,-1%,2%,u,-7%,2%,-1%
CCCOc1ccc(/C=N/n2nnnc2N)cc1OC,x,2%,5%,x,8%,u
CCCCOc1ccc(CSc2nncn2N)cc1,-5%,u,u,26%,u,u
CC(C)C(=O)Nc1ccc(NC(=O)c2ccc3c(c2)OCO3)cc1,x,5%,-5%,x,9%,u
CS/C(N)=N/N=C/c1cc(C)ccc1O,x,1.1µM*,1.2µM*,x,0.16µM*,7.3µM*
O=C(CSc1nnc(-c2ccc(O)cc2)o1)Nc1ccc2c(c1)OCCO2,-1%,3.2µM*,u,16µM*,4µM*,15%
COc1ccc(C(=O)Nc2ccc3c(c2)Cc2ccccc2-3)cc1,-1%,-1%,3%,-18%,0%,2%
Cc1cc(C(=O)OCC(=O)c2ccc(Br)s2)c(C)o1,-1%,2%,u,6%,7%,3%
O=C(CNC(=O)c1cccs1)c1ccc(F)cc1,-3%,0.5µM*,4.8µM*,6.3µM*,0.56µM*,u
O=C(O)CCSc1nnc(-c2ccc(Cl)cc2Cl)o1,x,x,0.85µM*,-30%,x,x
CCc1sc(C(=O)Nc2ncccc2O)cc1C,x,1.6µM*,6µM*,x,2.2µM*,u
CN(C)CCN1C(=O)C(=O)/C(=C(/O)c2ccc(S(=O)(=O)N3CCOCC3)cc2)C1c1ccc(F)cc1 (stereo unspecified),x,-3%,1%,x,-2%,u
c1ccc(-c2nnc(-c3ccccc3)o2)cc1,-22%,1.6µM*,5.4µM*,13µM*,1.4µM*,u
COc1ccccc1NC(=O)N(C1CCCC1)C1CCN(C(C)=O)CC1,1%,-2%,-2%,-8%,-2%,1%
